The supplement of paper PMC8728848
This excerpt belongs to a sample that is enriched for the strongest signals.

Experiments:
Experiment in all cases: glycan array binding signal (z-score within array); higher = stronger binding
Details in all cases: glycan notation: IUPAC condensed, linker removed
[1] = target: Fuc(a1-2)Gal(b1-4)GlcNAc(b1-3)Gal(b1-4)GlcNAc(b1-3)Gal(b1-4)GlcNAc
In short: (§1)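 The binding signal is a Z-score computed within each array and averaged over linkers. Arrays of the same protein sequence at different concentrations or buffers were also averaged together. Data originate from 3228 arrays in the Consortium for Functional Glycomics database, kept only where the protein sequence was available.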

[2] = target: Fuc(a1-2)Gal(b1-4)[Fuc(a1-3)]GalNAc(b1-3)Gal(b1-4)[Fuc(a1-3)]GlcNAc
In short: as §1

[3] = target: Fuc(a1-2)Gal(b1-4)[Fuc(a1-3)]GalNAc(b1-3)Gal(b1-4)[Fuc(a1-3)]GlcNAc(b1-3)Gal(b1-4)[Fuc(a1-3)]GalNAc
In short: as §1

[4] = target: Fuc(a1-2)Gal(b1-4)[Fuc(a1-3)]GlcNAc
In short: as §1

Fuc(a1-2)[Gal(a1-3)]Gal = target: Fuc(a1-2)[Gal(a1-3)]Gal
In short: as §1

[5] = target: Fuc(a1-2)[Gal(a1-3)]Gal(b1-4)[Fuc(a1-3)]GlcNAc
In short: as §1

[6] = target: Fuc(a1-2)[GalNAc(a1-3)]Gal
In short: as §1

Fuc(a1-3)GlcNAc = target: Fuc(a1-3)GlcNAc
In short: as §1

[7] = target: Fuc(a1-3)[Gal(b1-4)]GlcNAc
In short: as §1

Gal(a1-2)Gal = target: Gal(a1-2)Gal
In short: as §1

[8] = target: Gal(b1-3)[Neu5Ac(a2-6)]GalNAc
In short: as §1

[9] = target: Gal(b1-3)[Neu5Ac(b2-6)]GlcNAc
In short: as §1

[10] = target: Gal(b1-4)GlcNAc(b1-2)Man(a1-3)[Gal(b1-4)GlcNAc(b1-2)Man(a1-6)]Man(b1-4)GlcNAc(b1-4)GlcNAc
In short: as §1

[11] = target: Gal(b1-4)GlcNAc(b1-3)Gal(b1-4)GlcNAc(b1-3)Gal(b1-4)GlcNAc
In short: as §1

[12] = target: Gal(b1-4)GlcNAc(b1-3)[Gal(b1-4)GlcNAc(b1-6)]GalNAc
In short: as §1

[13] = target: Gal(b1-4)GlcNAc(b1-6)[Gal(b1-3)]GalNAc
In short: as §1

Gal6S(b1-4)Glc6S = target: Gal6S(b1-4)Glc6S
In short: as §1

GalNAc(b1-4)GlcNAc = target: GalNAc(b1-4)GlcNAc
In short: as §1

GlcNAc(b1-3)GalNAc = target: GlcNAc(b1-3)GalNAc
In short: as §1

Kdn(a2-3)Gal(b1-4)GlcNAc = target: Kdn(a2-3)Gal(b1-4)GlcNAc
In short: as §1

[14] = target: Neu5Ac(a2-3)Gal(b1-4)[Fuc(a1-3)]GlcNAc
In short: as §1

[15] = target: Neu5Gc(a2-3)Gal(b1-3)GlcNAc
In short: as §1

B1: NakA (Mycobacterium tuberculosum) (protein)
chain: SVVKPTKVTVFSPDGGADNPGEADLAIDGNPATSWKTDIYTDPVPFPSFKNGVGLMLQLPQATVVGTVAIDVASTGTKVEIRSASTPTPATLEDTAVLTSATALRPGHNTISVEAAAPTSNLLVWISTLGTTDGKSQADISEITIYAASD
[1]
  glycan array binding signal (z-score): 2.46
[2]
  glycan array binding signal (z-score): 1.53
[3]
  glycan array binding signal (z-score): 2.85
[4]
  glycan array binding signal (z-score): 2.46
Fuc(a1-2)[Gal(a1-3)]Gal
  glycan array binding signal (z-score): 0.037
[5]
  glycan array binding signal (z-score): 2.29
[6]
  glycan array binding signal (z-score): 0.057
Fuc(a1-3)GlcNAc
  glycan array binding signal (z-score): 3.17
[7]
  glycan array binding signal (z-score): -0.303
Gal(a1-2)Gal
  glycan array binding signal (z-score): -0.019
[8]
  glycan array binding signal (z-score): -0.457
[9]
  glycan array binding signal (z-score): -0.353
[10]
  glycan array binding signal (z-score): -0.5
[11]
  glycan array binding signal (z-score): -0.502
[12]
  glycan array binding signal (z-score): -0.414
[13]
  glycan array binding signal (z-score): -0.553
Gal6S(b1-4)Glc6S
  glycan array binding signal (z-score): -0.213
GalNAc(b1-4)GlcNAc
  glycan array binding signal (z-score): -0.305
GlcNAc(b1-3)GalNAc
  glycan array binding signal (z-score): -0.001
Kdn(a2-3)Gal(b1-4)GlcNAc
  glycan array binding signal (z-score): -0.507
[14]
  glycan array binding signal (z-score): -0.418
[15]
  glycan array binding signal (z-score): -0.404
